Assay results reported in PubChem BioAssay AID934 (National Center for Advancing Translational Sciences (NCATS), 2007).
Records with an inconclusive call do not appear. A number with no mark means an inactive call. Activity calls are given as the source filed them. Calls come from the whole dose curve; as a rule, active = well fitted activation curve with a large enough effect; inconclusive = small, poorly fitted or top-dose-only effect; inactive = flat fitted curve, though single readings scatter.

Experiment: Parental Cell Counter Screen for Stat Signaling Pathway Assay
Conditions: ME-180 (cervical carcinoma) parental cells, blue fluorescence artefact counter-screen; series mostly up to 38.3 µM; activity (fluorescence increase): at the top concentration
Text: NIH Molecular Libraries Screening Centers Network [MLSCN] NIH Chemical Genomics Center [NCGC] MLSCN Grant: None NCGC Assay Overview: This assay is a counter screen for the Stat signaling pathway assay (PubChem AID 446). The Stat assay is cell-based and measures Interleukin 6 (IL-6) mediated modulation of a beta-lactamase reporter gene controlled by a STAT inducible element (SIE-bla cells, Invitrogen). IL-6 is a cytokine that signals via the JAK/STAT pathway and is implicated in cancer and inflammation. […] Compounds active in the parental ME-180 cells are likely fluorescent.
NCGC Assay Protocol Summary: Cells were trypsinized, washed in assay medium (AM, OPTI MEM with 0.5% fetal bovine serum, 0.1 mM nonessential amino acids, 1 mM sodium pyruvate, 10mM HEPES pH 7.3, 100U/ml penicillin, and 100 ug/ml streptomycin) and suspended at […] in AM. Approximately 2500 cells in 5 uL/well was dispensed into 1536-well plates and the cells were incubated overnight at 37 C. 23 nL of compound were delivered by a pin tool and 1 uL of IL-6 (40 pM final concentration in AM) was added. After plates were incubated at 37 C for 5 hrs, 1uL of detector mix (LiveBLAzerTM, Invitrogen) was added, the plates incubated at room temperature for 2.5 hrs, and fluorescence intensity at 460 and 530 nm emissions was measured at 405 nm excitation by an Envision (Perkin Elmer).

| SMILES | activity (fluorescence increase) [%] | Potency |
| --- | --- | --- |
| NS(=O)(=O)c1ccc(N=Nc2cc3ccccc3c(C(=O)O)c2O)cc1 | 4.72 |  |
| O=C1CC(N(O)C2CC(=O)N(Cc3ccccc3)C2=O)C(=O)N1Cc1ccccc1 (stereo not given) | 21.3 |  |
| CC1CCN(c2oc(-c3ccccc3Cl)nc2C#N)CC1 | 6.48 |  |
| CCNC(=O)c1cc2c(=O)n3cccc(C)c3nc2n(CCc2ccccc2)c1=N |  | 12.6 µM (active) |
| ClC(=Nc1cccc2ccccc12)N(c1ccccc1)c1ccccc1 | 7.48 |  |
| CN(C)S(=O)(=O)c1ccc2c(c1)/C(=C/c1cc3c([nH]1)CCCC3)C(=O)N2 | 1.89 |  |
| C=CCNC(=O)C(C#N)c1nc2ccccc2nc1N1CCCCCC1 (stereo not given) |  | 15.8 µM (active) |
| Cc1oc2cc(O)cc(C)c2c(=O)c1-c1cnn(-c2ccccc2)c1 | 10.2 |  |
| COc1cc2nc(-c3ccccc3)nc(N3CCCC3)c2cc1OC | 4.63 |  |
| COc1ccc(-c2nn3c(COc4ccccc4)nnc3s2)cc1OC | 10.2 |  |
| ClC(Br)=C(n1cnc2ccccc21)n1cnc2ccccc21 | 11.1 |  |
| Cc1ccc(CNC(=O)c2cc3c(=O)n4ccccc4nc3n(CC3CCCO3)c2=N)cc1 (stereo not given) |  | 10 µM (active) |
| Cn1c(N2CCOCC2)nc2c1c(=O)n(Cc1ccc(Cl)c(Cl)c1)c(=O)n2C | 13 |  |
| CCN(CC)CCN1C(=O)c2cccc3cc(N)cc(c23)C1=O | 3.77 |  |
| O=C1Nc2ccc(I)cc2/C1=C/c1cc(Br)c(O)c(Br)c1 | 17 |  |
| Cc1ccc(S(=O)(=O)N2CCN(c3nc(C(C)C)c4c(c3C#N)CC(C)(C)OC4)CC2)cc1 | 10.2 |  |
| CN(C)CCCn1c2c3ccccc3ccc2c2oc(=O)c3ccccc3c21 |  | 12.6 µM (active) |
| CCN(CC)CCNc1ccc(CO)c2sc3ccccc3c(=O)c12 | -13.1 |  |
| COc1cccc2c1[C@H](CO)N1[C@H](C#N)[C@@H]3C[C@H](C(=O)O)[C@@H]([C@@H]1C2)N3C | 12.3 |  |
| C=CCn1c(SCC(=O)c2ccc(NS(=O)(=O)c3ccccc3)cc2)nnc1-c1cccs1 | 12 |  |

| SMILES | activity (fluorescence increase) [%] | Potency |
| --- | --- | --- |
| Cc1cc(=O)oc2c(CN3CCCCC3)c(O)c(Cl)cc12 |  | 10 µM (active) |
| CCCCCCc1cc2cc(-c3nnc(-c4ccccc4O)o3)c(=O)oc2cc1O |  | 0.0126 µM (active) |
| Clc1ccc(-c2nnc3sc(Cc4cccs4)nn23)cc1 | 4.63 |  |
| CC1(C)Cc2c(C#N)c(NCCc3ccccc3)nc(-c3ccco3)c2CO1 |  | 5.01 µM (active) |
| COc1cc(-c2nn3c(COc4ccccc4)nnc3s2)cc(OC)c1OC | 8.33 |  |
| O=C(Oc1oc(-c2ccco2)nc1C=Nc1ccccc1)c1ccoc1 | 3.7 |  |
| Nc1ncnc2c1ncn2[C@@H]1O[C@H](COP(=O)(O)O)[C@@H](O)[C@@H]1O | -3.74 |  |
| COc1c2c(nc3ccccc13)O[C@@H]([C@@](C)(O)CO)C2 | 9.35 |  |
| COc1cccc2c1C(=N)c1c(O)c3c(c(O)c1C2=O)C[C@](O)(C(C)=O)C[C@@H]3O[C@H]1C[C@H](N)[C@@H](O)[C@H](C)O1 | 16 |  |
| COc1cccc2c1C(=O)c1c(O)c3c(c(O)c1C2=O)C[C@@](O)(C(=O)CO)C[C@@H]3O[C@H]1C[C@H](N)[C@H](O)[C@H](C)O1 | 17.6 |  |
| OC[C@@H]1CCC[C@H](n2cnc3c(=S)nc[nH]c32)O1 | 5.56 |  |
| Cc1ccc(S(=O)(=O)N2CCN(c3nc(C)c4c(c3C#N)CC(C)(C)OC4)CC2)cc1 | 22.2 |  |
| Cn1c(NCc2ccccc2)nc2c1c(=O)n(Cc1ccc(Br)cc1)c(=O)n2C | 13.9 |  |
| C[n+]1cc2c3c(ccc2c2ccc4cc5c(cc4c21)OCO5)OCO3 |  | 10 µM (active) |
| CCC(=O)Oc1oc(-c2ccccc2)nc1C=Nc1ccccc1OC | 17.6 |  |
| COc1ccc(C(=O)CCN(C)C)c2ccccc12 | 15.7 |  |
| C=C1C(=O)O[C@@H]2[C@@H]1CC/C(C)=C\CC[C@@]1(C)O[C@H]21 | 28.3 |  |
| CC[C@@H]1CN2CCc3cc(OC)c(OC)cc3[C@H]2C[C@@H]1C[C@H]1NCCc2cc(OC)c(OC)cc21 | 7.48 |  |
| CN(C)CCCN=c1c2ccccc2n(C)c2[nH]c(=O)n(C)c(=O)c12 | 8.49 |  |
| O=c1c(O)c(-c2ccc(O)cc2)oc2cc(O)ccc12 | 9.35 |  |
